A short description of assay [1]: ATG_GLI_CIS: Attagene CIS-FACTORIAL HepG2 Assay for human Zinc Finger Protein GLI1 (AID 2282945). The following applies: HepG2, Attagene cis-factorial reporter mRNA, GLI element; actives raise or lower the signal. The method in brief:
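HepG2 cells transiently transfected with cis-promoter multiplexed reporter units report endogenous transcription factor activity. After 24 h chemical exposure, reporter mRNA was quantified by RT-PCR, 6-FAM labelling, HpaI digestion and capillary electrophoresis, with bidirectional fitting against DMSO.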

A short description of assay [2]: ATG_GRE_CIS: Attagene CIS-FACTORIAL HepG2 Assay for human Glucocorticoid Response Elements (GRE) (AID 2282947). The conditions noted are these: HepG2 GRE cis-reporter, Attagene multiplex mRNA; actives raise or lower the signal. In outline: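 HepG2, transient cis-reporter transfection, 24 h. Reporter mRNA: RT-PCR then CE, fluorescence. Fit both directions vs DMSO.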

The nature of assay [3]: ATG_ISRE_CIS: Attagene CIS-FACTORIAL HepG2 Assay for human Interferon Regulatory Factor 1 (IRF1) binding to an Interferon-Stimulated Response Element (ISRE) (AID 2282948). The following applies: HepG2 ISRE cis-reporter (Attagene), mRNA transcription readout; actives raise or lower the signal. The method in brief: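 Multiplexed mRNA reporter readout in human liver HepG2 cells: cis-element-driven reporters transfected, compound added for 24 h, transcripts amplified, fluorescently labelled and sized by capillary electrophoresis; curve fitting bidirectional against DMSO.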

Assay [4] can be described thus: ATG_M_32_CIS: Attagene CIS-FACTORIAL HepG2 Assay for M32 Transcription Factor (Internal Marker) (AID 2282949).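 Further: background control marker of the multiplexed CIS panel rather than a real target.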 The conditions noted are these: HepG2 Attagene cis-factorial M32 reporter, mRNA; actives raise or lower the signal. The method in brief:
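Transient MRTU transfection of HepG2; 24 h compound treatment; TriZol RNA, oligo(dT) RT, reporter PCR, 6-FAM primer extension, HpaI cut, CE. Gain/loss of signal vs DMSO.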

Assay [5] can be described thus: ATG_M_06_CIS: Attagene CIS-FACTORIAL HepG2 Assay for M06 Transcription Factor (Internal Marker) (AID 2282950). The conditions noted are these: HepG2 Attagene CIS-FACTORIAL M06 internal marker reporter; actives raise or lower the signal. The method in brief: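 Steps: transfect HepG2 with multiplexed cis-element reporter constructs; dose chemical 24 h; extract RNA with DNase treatment; reverse-transcribe, PCR-amplify, 6-FAM label, HpaI digest; separate fragments by capillary electrophoresis. Activity fitted both directions versus DMSO.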

Assay [6] addresses Hypoxia-inducible factor 1-alpha (Homo sapiens) (UniProt Q16665). Kind of assay: ATG_HIF1a_CIS: Attagene CIS-FACTORIAL HepG2 Assay for human Hypoxia Inducible Factor 1 (HIF1A) (AID 2282951). The conditions noted are these: HepG2 Attagene cis-factorial HIF1a reporter transcription; actives raise or lower the signal. In outline:
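Measures endogenous transcription-factor activity through cis-regulated reporter mRNA in HepG2. Cells dosed 24 h; transcripts quantified by RT-PCR with 6-FAM-labelled products separated by capillary electrophoresis; DMSO serves as negative control.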

Assay [7] addresses Hepatocyte nuclear factor 6 (Homo sapiens) (UniProt Q9UBC0). Kind of assay: ATG_HNF6_CIS: Attagene CIS-FACTORIAL HepG2 Assay for human Hepatocyte Nuclear Factor 6 (HNF6) (AID 2282952). The conditions noted are these: HepG2 Attagene cis-factorial HNF6 reporter transcription; actives raise or lower the signal. The method in brief:
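Using cis-element reporters in HepG2 liver cells, the assay tracks endogenous factor-driven transcription 24 h post-dosing. Signal comes from 6-FAM-labelled, HpaI-digested RT-PCR fragments, with gain or loss scored against DMSO.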

Assay [8] deals with Heat shock factor protein 1 (Homo sapiens) (UniProt Q00613). Kind of assay: ATG_HSE_CIS: Attagene CIS-FACTORIAL HepG2 Assay for human Heat Shock Transcription Factor 1 (HSE) (AID 2282953). The following applies: HepG2 HSE cis-reporter, Attagene RNA transcription; actives raise or lower the signal. In outline:
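Cells were transfected with cis-element-driven reporter constructs, dosed for 24 h, then total RNA was reverse-transcribed and reporter cDNA amplified, FAM-labelled and digested with HpaI. Fragments were resolved by capillary electrophoresis; gain or loss was fitted against DMSO.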

A short description of assay [9]: ATG_MRE_CIS: Attagene CIS-FACTORIAL HepG2 Assay for human Metal Responsive Element (MRE) (AID 2282954). The following applies: HepG2 MRE cis-reporter transcription, Attagene multiplex; actives raise or lower the signal. The method in brief:
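Readout: capillary electrophoresis of 6-FAM-labelled, HpaI-digested RT-PCR reporter products. System: HepG2 cells carrying transient multiplexed cis reporters, dosed 24 h. Analysis: bidirectional fit, DMSO baseline.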

Assay [10] is described as follows: ATG_PBREM_CIS: Attagene CIS-FACTORIAL HepG2 Assay for human Phenobarbital-responsive Enhancer Module (PBREM) (AID 2282955). The conditions noted are these: HepG2 PBREM cis-reporter, Attagene multiplexed transcription; actives raise or lower the signal. The method in brief: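 Fluorescence of labelled reporter cDNA fragments, resolved by capillary electrophoresis, gives mRNA induction in transfected HepG2 cells treated for 24 h; DMSO serves as negative control and baseline.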

Assay [11] addresses Paired box protein Pax-6 (Homo sapiens) (UniProt P26367). Put plainly: ATG_Pax6_CIS: Attagene CIS-FACTORIAL HepG2 Assay for human Paired Box 6 (PAX6) (AID 2282956). The following applies: HepG2 CIS-FACTORIAL PAX6 reporter transcription, RNA readout; actives raise or lower the signal. In outline:
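Fluorescent RT-PCR products separated by capillary electrophoresis report PAX6-linked promoter mRNA in HepG2 cells 24 h post-dose. Curves fitted bidirectionally, DMSO as negative control.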

The nature of assay [12]: ATG_PXRE_CIS: Attagene CIS-FACTORIAL HepG2 Assay for human Pregnane X Receptor Element (PXRE) (AID 2282957). The conditions noted are these: HepG2 Attagene CIS-FACTORIAL PXRE reporter, mRNA; actives raise or lower the signal. In outline:
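Using HepG2 transfected with multiple reporter transcription units, endogenous factor-driven transcription was scored as reporter mRNA after 24 h exposure.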

Assay [13] can be described thus: ATG_PPRE_CIS: Attagene CIS-FACTORIAL HepG2 Assay for human Peroxisome Proliferator-activated Response Element (PPRE) (AID 2282958). The conditions noted are these: HepG2 PPRE cis-element reporter, Attagene transcription factor profiling; actives raise or lower the signal. The method in brief: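 Cells are first transfected transiently with the multiplexed reporter library, then dosed for 24 h. Total RNA is reverse-transcribed, amplified, fluorescently end-labeled and HpaI-cut before capillary electrophoresis; activity is fitted bidirectionally against DMSO controls.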

Assay [14] is described as follows: ATG_RORE_CIS: Attagene CIS-FACTORIAL HepG2 Assay for human RAR-related Orphan Receptor Element (RORE) (AID 2282959). The following applies: HepG2 Attagene cis-factorial RORE reporter, mRNA; actives raise or lower the signal. In outline:
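Cells were HepG2 carrying transfected cis-regulated reporter constructs, dosed for 24 hours. Total RNA was reverse-transcribed and reporter cDNA amplified, fluorescently labeled and sized by capillary electrophoresis. Activity was fitted bidirectionally relative to DMSO.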

A short description of assay [15]: ATG_Sox_CIS: Attagene CIS-FACTORIAL HepG2 Assay for human SRY-box transcription factor (SOX) (AID 2282960). The following applies: HepG2 Attagene cis-factorial SOX reporter, mRNA; actives raise or lower the signal. The method in brief: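 Transient MRTU transfection of HepG2; 24 h compound incubation; TriZol RNA, oligo(dT) RT, PCR, 6-FAM primer extension, HpaI cut, CE. Bidirectional fit, DMSO = baseline.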

Assay [16] concerns the target Transcription factor Sp1 (Homo sapiens) (UniProt P08047). Put plainly: ATG_Sp1_CIS: Attagene CIS-FACTORIAL HepG2 Assay for human Specificity Protein 1 (Sp1) (AID 2282961). The conditions noted are these: HepG2 Sp1 cis-reporter transcription, actives raise or lower the signal. The method in brief: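 Endogenous Sp1 activity was gauged in human liver HepG2 cells bearing transfected reporter units under a cis-regulating promoter. After 24 h dosing, reporter mRNA was quantified by RT-PCR with capillary electrophoresis, and activity fitted bidirectionally versus DMSO.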

A short description of assay [17]: ATG_SREBP_CIS: Attagene CIS-FACTORIAL HepG2 Assay for human Sterol Regulatory Element Binding (SREBP) (AID 2282962). The following applies: HepG2 Attagene cis-factorial SREBP reporter, mRNA; actives raise or lower the signal. The method in brief: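 Endogenous factor activity is measured in HepG2 through multiplexed reporter units under cis-element control. Following a 24 h incubation, reporter transcripts are reverse-transcribed, PCR-amplified and sized by capillary electrophoresis; activity is fitted in both directions relative to DMSO.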

Assay [18] addresses Signal transducer and activator of transcription 3 (Homo sapiens) (UniProt P40763). Put plainly: ATG_STAT3_CIS: Attagene CIS-FACTORIAL HepG2 Assay for human Signal Transducer and Activator of Transcription 3 (STAT3) (AID 2282963). The following applies: HepG2, Attagene cis-factorial STAT3 reporter transcription; actives raise or lower the signal. The method in brief:
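Uses human liver HepG2 transiently carrying cis-regulated reporter transcription units. Following 24 h dosing, reporter mRNA induction was detected by RT-PCR and capillary electrophoresis, analysed bidirectionally versus DMSO.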

Assay [19] is described as follows: ATG_TA_CIS: Attagene CIS-FACTORIAL HepG2 Assay for human TA Basal Promoter (AID 2282964). The following applies: HepG2 Attagene CIS-factorial TA basal promoter reporter; actives raise or lower the signal. The method in brief: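 Steps: transfect HepG2 with MRTUs; dose 24 h; isolate RNA, DNase-treat, reverse-transcribe; PCR and FAM-label reporter cDNA; digest with HpaI 2h at 37 C; run capillary electrophoresis. Activity fitted both directions against DMSO.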

Molecules are shown by their SMILES. Where a structure was tested more than once in an assay, its records may differ in their call. Calls of active or inactive are those of the source. How the source made its calls: active means hit-call score of the fitted dose curve at least 0.9, where 1 is the maximum; inactive means score below 0.9.

Transcription factor Sp1 (Homo sapiens), sequence (P08047 whole entry, looked up): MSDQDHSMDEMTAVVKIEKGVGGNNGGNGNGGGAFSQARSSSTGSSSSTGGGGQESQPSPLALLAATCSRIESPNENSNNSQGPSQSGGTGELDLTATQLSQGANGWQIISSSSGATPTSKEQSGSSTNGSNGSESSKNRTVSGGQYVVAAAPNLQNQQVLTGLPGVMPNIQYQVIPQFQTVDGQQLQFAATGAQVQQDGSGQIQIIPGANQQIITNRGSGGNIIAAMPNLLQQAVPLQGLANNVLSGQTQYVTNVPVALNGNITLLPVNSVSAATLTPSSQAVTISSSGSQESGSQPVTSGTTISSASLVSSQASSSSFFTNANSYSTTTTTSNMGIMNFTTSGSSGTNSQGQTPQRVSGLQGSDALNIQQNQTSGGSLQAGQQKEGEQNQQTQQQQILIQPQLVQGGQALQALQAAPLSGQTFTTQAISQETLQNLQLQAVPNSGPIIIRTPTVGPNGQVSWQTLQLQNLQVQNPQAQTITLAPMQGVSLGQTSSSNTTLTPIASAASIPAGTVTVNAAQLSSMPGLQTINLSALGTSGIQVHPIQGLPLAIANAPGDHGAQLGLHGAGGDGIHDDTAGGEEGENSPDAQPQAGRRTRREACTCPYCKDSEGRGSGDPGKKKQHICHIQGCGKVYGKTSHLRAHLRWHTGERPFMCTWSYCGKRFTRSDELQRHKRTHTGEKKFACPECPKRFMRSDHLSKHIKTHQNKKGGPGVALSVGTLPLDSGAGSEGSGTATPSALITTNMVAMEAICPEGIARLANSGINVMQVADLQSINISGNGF
Signal transducer and activator of transcription 3 (Homo sapiens), sequence (P40763 whole entry, looked up): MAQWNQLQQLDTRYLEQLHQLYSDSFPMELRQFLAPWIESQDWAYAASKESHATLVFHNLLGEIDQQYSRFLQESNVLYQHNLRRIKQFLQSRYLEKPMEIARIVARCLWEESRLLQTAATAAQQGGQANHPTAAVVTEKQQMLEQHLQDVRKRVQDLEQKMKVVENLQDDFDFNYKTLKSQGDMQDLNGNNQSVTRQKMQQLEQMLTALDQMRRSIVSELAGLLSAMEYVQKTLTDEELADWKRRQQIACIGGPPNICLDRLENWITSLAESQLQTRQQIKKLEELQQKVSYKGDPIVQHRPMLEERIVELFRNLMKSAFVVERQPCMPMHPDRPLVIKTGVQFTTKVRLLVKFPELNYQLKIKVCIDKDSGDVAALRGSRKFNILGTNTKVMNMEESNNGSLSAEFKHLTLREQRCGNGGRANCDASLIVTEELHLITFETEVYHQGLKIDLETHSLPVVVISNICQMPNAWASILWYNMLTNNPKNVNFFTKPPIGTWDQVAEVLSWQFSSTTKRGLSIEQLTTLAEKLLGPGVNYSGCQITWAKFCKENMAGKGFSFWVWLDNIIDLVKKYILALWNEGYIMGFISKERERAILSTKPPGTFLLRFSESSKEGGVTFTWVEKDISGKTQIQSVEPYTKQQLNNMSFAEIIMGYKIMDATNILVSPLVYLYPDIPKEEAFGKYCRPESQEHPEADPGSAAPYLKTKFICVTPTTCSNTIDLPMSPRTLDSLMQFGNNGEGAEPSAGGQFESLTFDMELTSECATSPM
Hypoxia-inducible factor 1-alpha (Homo sapiens), sequence (Q16665 whole entry, looked up): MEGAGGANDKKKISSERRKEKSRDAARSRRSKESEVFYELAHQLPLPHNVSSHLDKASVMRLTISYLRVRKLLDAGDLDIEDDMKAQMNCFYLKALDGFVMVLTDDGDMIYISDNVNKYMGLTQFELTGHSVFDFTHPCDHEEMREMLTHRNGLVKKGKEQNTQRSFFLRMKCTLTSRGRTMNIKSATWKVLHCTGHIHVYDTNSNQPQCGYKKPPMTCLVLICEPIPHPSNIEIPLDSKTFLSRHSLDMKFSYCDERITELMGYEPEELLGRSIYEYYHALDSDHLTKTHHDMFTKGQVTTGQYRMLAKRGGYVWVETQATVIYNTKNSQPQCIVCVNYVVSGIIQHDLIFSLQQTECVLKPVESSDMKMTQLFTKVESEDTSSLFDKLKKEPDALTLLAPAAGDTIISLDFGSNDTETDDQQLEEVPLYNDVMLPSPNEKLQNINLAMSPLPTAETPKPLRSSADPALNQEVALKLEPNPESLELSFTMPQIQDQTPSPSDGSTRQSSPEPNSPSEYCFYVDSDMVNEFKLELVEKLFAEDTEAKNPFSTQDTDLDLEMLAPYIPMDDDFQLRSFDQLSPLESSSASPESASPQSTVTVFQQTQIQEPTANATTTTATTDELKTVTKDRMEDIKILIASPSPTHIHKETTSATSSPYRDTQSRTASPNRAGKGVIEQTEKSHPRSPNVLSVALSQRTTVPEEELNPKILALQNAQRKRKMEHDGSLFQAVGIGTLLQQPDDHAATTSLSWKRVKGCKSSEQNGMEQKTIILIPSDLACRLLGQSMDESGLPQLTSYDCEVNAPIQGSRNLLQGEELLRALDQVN
Hepatocyte nuclear factor 6 (Homo sapiens), sequence (Q9UBC0 whole entry, looked up, the tested form may be a part): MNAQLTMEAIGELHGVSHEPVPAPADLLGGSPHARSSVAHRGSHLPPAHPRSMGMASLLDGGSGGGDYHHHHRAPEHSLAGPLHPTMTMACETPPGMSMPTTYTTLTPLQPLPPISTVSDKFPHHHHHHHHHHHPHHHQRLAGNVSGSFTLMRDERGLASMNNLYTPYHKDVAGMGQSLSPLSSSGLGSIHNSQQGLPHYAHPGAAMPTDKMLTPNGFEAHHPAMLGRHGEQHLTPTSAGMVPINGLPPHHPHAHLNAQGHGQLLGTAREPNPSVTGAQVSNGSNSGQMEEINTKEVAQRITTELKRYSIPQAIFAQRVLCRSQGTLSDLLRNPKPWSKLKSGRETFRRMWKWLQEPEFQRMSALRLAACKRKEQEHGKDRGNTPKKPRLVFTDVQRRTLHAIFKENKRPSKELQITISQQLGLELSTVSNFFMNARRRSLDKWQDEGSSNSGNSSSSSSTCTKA
Paired box protein Pax-6 (Homo sapiens), sequence (P26367 whole entry, looked up): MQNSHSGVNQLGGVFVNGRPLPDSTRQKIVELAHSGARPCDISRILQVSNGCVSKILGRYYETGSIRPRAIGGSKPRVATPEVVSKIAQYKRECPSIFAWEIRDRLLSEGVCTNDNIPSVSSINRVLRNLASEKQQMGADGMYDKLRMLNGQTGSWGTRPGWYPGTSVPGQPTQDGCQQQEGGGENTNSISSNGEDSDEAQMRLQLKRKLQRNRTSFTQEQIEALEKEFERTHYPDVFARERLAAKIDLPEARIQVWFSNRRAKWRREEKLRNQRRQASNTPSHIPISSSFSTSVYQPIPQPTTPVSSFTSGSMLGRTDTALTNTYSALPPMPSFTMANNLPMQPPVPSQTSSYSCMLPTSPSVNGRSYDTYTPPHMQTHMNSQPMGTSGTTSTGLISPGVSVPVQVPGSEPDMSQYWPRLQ
Heat shock factor protein 1 (Homo sapiens), sequence (Q00613 whole entry, looked up, the tested form may be a part): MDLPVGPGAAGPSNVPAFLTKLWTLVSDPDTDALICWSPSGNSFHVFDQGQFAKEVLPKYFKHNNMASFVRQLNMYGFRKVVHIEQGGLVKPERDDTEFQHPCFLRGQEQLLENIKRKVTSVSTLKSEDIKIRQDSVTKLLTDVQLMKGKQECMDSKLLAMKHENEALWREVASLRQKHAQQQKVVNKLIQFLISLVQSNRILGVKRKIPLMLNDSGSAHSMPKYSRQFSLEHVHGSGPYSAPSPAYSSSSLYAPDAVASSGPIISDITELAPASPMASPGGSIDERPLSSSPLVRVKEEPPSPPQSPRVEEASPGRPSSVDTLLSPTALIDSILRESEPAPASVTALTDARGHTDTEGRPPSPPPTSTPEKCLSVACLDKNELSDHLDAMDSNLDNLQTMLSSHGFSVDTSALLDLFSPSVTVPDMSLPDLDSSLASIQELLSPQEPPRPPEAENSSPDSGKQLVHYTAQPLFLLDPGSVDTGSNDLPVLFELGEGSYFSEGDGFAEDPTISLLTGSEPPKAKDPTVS

In the case of `FC1CC(F)(F)C(F)(F)C1(F)F` (stereo not drawn), the molecule was classed as inactive in [1], in [2], in assay [3], in assay [4], in assay [5] and in [6]. Moreover, the result in assay [7], in assay [8], in assay [9], in [10], in assay [11] and in assay [12] was inactive. The molecule was classed as inactive in [13], in [14], in [15], in assay [16], in assay [17] and in assay [18]. In addition, the outcome in [19] was inactive.
For the molecule `FC(F)(F)C(F)(F)C(F)(F)N(C(F)(F)C(F)(F)C(F)(F)F)C(F)(F)C(F)(F)C(F)(F)F`, the molecule was called inactive in [1], in [2], in assay [3], in assay [4], in [5] and in [6]. Further, the outcome in [7], in [8], in assay [9], in assay [10], in assay [11] and in assay [12] was inactive. Besides, the call in assay [13], in assay [14], in [15], in assay [16], in assay [17] and in assay [18] was inactive. Further, in assay [19], the call was inactive.
In general, AC50 refers to the concentration giving half of the maximal activity seen. As for `C1COCCN1`, the molecule was classed as inactive in assay [1], in assay [3], in assay [4], in [5], in assay [6] and in [7]. For the same molecule, the call in assay [8], in [9], in [10], in assay [11], in assay [12] and in assay [14] was inactive. Also, the call in assay [15], in assay [16], in assay [17], in assay [18] and in [19] was inactive. Besides, in assay [12], the AC50 is 27.2 µM (active).
For `OCC(F)(F)C(F)(F)C(F)(F)F`, the outcome in [1], in [2], in [3], in [4], in assay [5] and in [6] was inactive. Also, the molecule was classed as inactive in [7], in [8], in assay [9], in [10], in assay [11] and in [12]. In addition, the result in assay [13], in [14], in assay [15], in assay [16], in assay [17] and in assay [18] was inactive. Moreover, the molecule was classed as inactive in [19].
In the case of `Nc1cc(Cl)c(N)c(Cl)c1`, the call in assay [1], in assay [2], in assay [3], in [4], in assay [5] and in assay [6] was inactive. Moreover, the call in [7], in [8], in [9], in assay [10], in assay [11] and in assay [13] was inactive. Also, the result in [14], in [15], in [16], in [17], in [18] and in assay [19] was inactive. For the same molecule, the AC50 in [12] was 37 µM (active).
`FC(F)(I)C(F)(F)C(F)(F)C(F)(F)I`: the molecule was called inactive in [1], in assay [2], in [3], in assay [4], in [5] and in assay [6]. Also, the call in [7], in [8], in assay [9], in assay [10], in [11] and in assay [12] was inactive. Further, the molecule was classed as inactive in assay [13], in assay [14], in assay [15], in assay [16], in [17] and in assay [18]. In addition, the molecule was called inactive in assay [19].

The values above are taken from PubChem BioAssay (EPA / NIEHS).
